Assay results as given in PubChem BioAssay (NCATS).
Records with an inconclusive call do not appear. The source made the active and inactive calls. The call rests on the fitted dose curve; in most records, active means well fitted curve in the direction sought with a large enough effect; inconclusive means small, poorly fitted or top-dose-only effect, or another doubt; inactive means no such curve, though single readings can be large; an effect the other way counts as inactive or inconclusive.

Key:
[1] = Quantitative High-Throughput drug screen in 47 multiple myeloma cell lines against the NCATS MIPE library collection: H1112_PLB cell viability assay (AID 1918967; further: nearly all actives have a fitted effect of over 30% in size)
Procedure, shortened: (§1)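 We plated 500 myeloma cells per well, pinned in MIPE 4.0 compounds, and incubated for 48 hours at 37C. ATP was then quantified with CellTiter-Glo, with DMSO and media-only wells defining 100% and 0%.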

[2] = Quantitative High-Throughput drug screen in 47 multiple myeloma cell lines against the NCATS MIPE library collection: Karpas25_ECACC cell viability assay (AID 1918968; further: nearly all actives have a fitted effect of over 35% in size)
Procedure, shortened: as §1

[3] = Quantitative High-Throughput drug screen in 47 multiple myeloma cell lines against the NCATS MIPE library collection: KMS27_JCRB cell viability assay (AID 1918970); further: nearly all actives have a fitted effect of over 30% in size
Procedure, shortened: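 ATP-based viability (CellTiter-Glo luminescence) is measured in cells treated 48 h with approved and investigational drugs at 37 °C. Controls are DMSO-only wells for full viability and media-only wells for none.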

[4] = Quantitative High-Throughput drug screen in 47 multiple myeloma cell lines against the NCATS MIPE library collection: KMS12BM_JCRB cell viability assay (AID 1918971); further: nearly all actives have a fitted effect of over 35% in size
Procedure, shortened: (§2)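 Relative luminescence from CellTiter-Glo served as the viability signal, referenced to DMSO-treated (100%) and cell-free medium (0%) controls. Treatment lasted 48 hours at 37C with 500 cells per well.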

[5] = Quantitative High-Throughput drug screen in 47 multiple myeloma cell lines against the NCATS MIPE library collection: KMS12PE_JCRB cell viability assay (AID 1918972); further: nearly all actives have a fitted effect of over 30% in size
Procedure, shortened: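 CellTiter-Glo luminescence (ATP) after 48 h compound exposure, 37C/5% CO2; 500 cells/well; MIPE 4.0 approved/investigational drugs pinned in; DMSO = 100%, media only = 0% viability.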

[6] = Quantitative High-Throughput drug screen in 47 multiple myeloma cell lines against the NCATS MIPE library collection: KMS26_JCRB cell viability assay (AID 1918975); further: nearly all actives have a fitted effect of over 45% in size
Procedure, shortened: as §2

[7] = Quantitative High-Throughput drug screen in 47 multiple myeloma cell lines against the NCATS MIPE library collection: MMM1_PLB cell viability assay (AID 1918976); further: nearly all actives have a fitted effect of over 35% in size
Procedure, shortened: (§3)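 500 cells/well; MIPE 4.0 drugs pin-transferred; 48 h, 37C, 5% CO2. CellTiter-Glo, 5 min RT, luminescence. Controls: DMSO 100%, media 0%.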

[8] = Quantitative High-Throughput drug screen in 47 multiple myeloma cell lines against the NCATS MIPE library collection: MOLP8_DSMZ cell viability assay (AID 1918977); further: nearly all actives have a fitted effect of over 45% in size
Procedure, shortened: as §3

[9] = Quantitative High-Throughput drug screen in 47 multiple myeloma cell lines against the NCATS MIPE library collection: NCIH929_DSMZ cell viability assay (AID 1918978); further: nearly all actives have a fitted effect of over 35% in size
Procedure, shortened: as §3

[10] = Quantitative High-Throughput drug screen in 47 multiple myeloma cell lines against the NCATS MIPE library collection: OCIMY1_PLB cell viability assay (AID 1918979); further: nearly all actives have a fitted effect of over 35% in size
Procedure, shortened: as §3

[11] = Quantitative High-Throughput drug screen in 47 multiple myeloma cell lines against the NCATS MIPE library collection: MM1S_ATCC cell viability assay (AID 1918980); further: nearly all actives have a fitted effect of over 45% in size
Procedure, shortened: as §3

[12] = Quantitative High-Throughput drug screen in 47 multiple myeloma cell lines against the NCATS MIPE library collection: LP1_DSMZ cell viability assay (AID 1918982); further: nearly all actives have a fitted effect of over 35% in size
Procedure, shortened: as §3

[13] = Quantitative High-Throughput drug screen in 47 multiple myeloma cell lines against the NCATS MIPE library collection: KMS28PE_JCRB cell viability assay (AID 1918983); further: nearly all actives have a fitted effect of over 35% in size
Procedure, shortened: as §3

[14] = Quantitative High-Throughput drug screen in 47 multiple myeloma cell lines against the NCATS MIPE library collection: L363_DSMZ cell viability assay (AID 1918984); further: nearly all actives have a fitted effect of over 40% in size
Procedure, shortened: as §3

[15] = Quantitative High-Throughput drug screen in 47 multiple myeloma cell lines against the NCATS MIPE library collection: KMS34_JCRB cell viability assay (AID 1918985); further: nearly all actives have a fitted effect of over 40% in size
Procedure, shortened: as §3

[16] = Quantitative High-Throughput drug screen in 47 multiple myeloma cell lines against the NCATS MIPE library collection: OCIMY7_PLB cell viability assay (AID 1918987); settings: OCI-MY7 myeloma viability, CellTiter-Glo ATP, 48 h; viability (% of DMSO): at 45.8 µM (top of the series); further: nearly all actives have a fitted effect of over 65% in size
Procedure, shortened: as §3

[17] = Quantitative High-Throughput drug screen in 47 multiple myeloma cell lines against the NCATS MIPE library collection: OCIMY5_PLB cell viability assay (AID 1918988); further: nearly all actives have a fitted effect of over 65% in size
Procedure, shortened: as §3

[18] = Quantitative High-Throughput drug screen in 47 multiple myeloma cell lines against the NCATS MIPE library collection: MM1R_ATCC cell viability assay (AID 1918981); further: nearly all actives have a fitted effect of over 35% in size
Procedure, shortened: as §3

[19] = Quantitative High-Throughput drug screen in 47 multiple myeloma cell lines against the NCATS MIPE library collection: KMS20_JCRB cell viability assay (AID 1918973); further: nearly all actives have a fitted effect of over 45% in size
Procedure, shortened: as §1

[20] = Quantitative High-Throughput drug screen in 47 multiple myeloma cell lines against the NCATS MIPE library collection: KMS21BM_JCRB cell viability assay (AID 1918974); settings: ATP luminescence, 48 h; viability: at 45.8 µM (top of the series) unless noted
Procedure, shortened: as §1
Potency means the concentration at half of the fitted maximal effect.

## O=C1c2ccccc2-[n+]2ccc3c([nH]c4ccccc43)c21
[1]
  Potency: 5.26 µM (active)
[2]
  Potency: 0.418 µM (active)
[3]
  Potency: 2.64 µM (active)
[4]
  Potency: 2.09 µM (active)
[5]
  Potency: 5.26 µM (active)
[6]
  Potency: 2.35 µM (active)
[7]
  Potency: 1.32 µM (active)
[8]
  Potency: 1.48 µM (active)
[9]
  Potency: 3.32 µM (active)
[10]
  Potency: 3.72 µM (active)
[11]
  Potency: 2.64 µM (active)
[12]
  Potency: 2.35 µM (active)
[13]
  Potency: 2.35 µM (active)
[14]
  Potency: 3.72 µM (active)
[15]
  Potency: 0.833 µM (active)
[16]
  Potency: 0.264 µM (active)
[17]
  Potency: 1.05 µM (active)

## COC[C@@H](c1ccc(C(F)(F)F)cc1)N1CCN(C2(C)CCN(C(=O)c3c(C)ncnc3C)CC2)C[C@H]1C
[1]
  Potency: 13.2 µM (active)
[2]
  Potency: 8.33 µM (active)
[3]
  Potency: inactive
[4]
  Potency: inactive
[6]
  Potency: inactive
[8]
  Potency: inactive
[9]
  Potency: 9.35 µM (active)
[10]
  Potency: inactive
[11]
  Potency: 2.35 µM (active)
[18]
  Potency: inactive
[12]
  Potency: inactive
[13]
  Potency: inactive

## Nc1ncnc2c1ncn2[C@@H]1O[C@H](CO)C[C@@H]1O
[1]
  Potency: inactive
[2]
  Potency: inactive
[3]
  Potency: inactive
[4]
  Potency: 20.9 µM (active)
[5]
  Potency: inactive
[6]
  Potency: inactive
[7]
  Potency: 1.32 µM (active)
[9]
  Potency: inactive
[10]
  Potency: inactive
[18]
  Potency: inactive
[14]
  Potency: inactive
[16]
  Potency: inactive

## COc1cc2nc(-c3ccc(N4CCN(C)CC4)cc3)nc(NCCN3CCOCC3)c2cc1OC
[1]
  Potency: 1.48 µM (active)
[2]
  Potency: 0.0105 µM (active)
[3]
  Potency: 0.0332 µM (active)
[4]
  Potency: 0.166 µM (active)
[5]
  Potency: 0.209 µM (active)
[19]
  Potency: 0.105 µM (active)
[6]
  Potency: 0.0372 µM (active)
[7]
  Potency: 0.0743 µM (active)
[8]
  Potency: 0.0418 µM (active)
[9]
  Potency: 0.296 µM (active)
[11]
  Potency: 0.0187 µM (active)
[18]
  Potency: 0.0118 µM (active)
[12]
  Potency: 0.132 µM (active)
[13]
  Potency: 0.0662 µM (active)
[14]
  Potency: 0.132 µM (active)
[15]
  Potency: 0.0209 µM (active)
[16]
  Potency: 14.8 µM (active)
[17]
  Potency: 0.0187 µM (active)

## O=C(OCC#CCSc1nnc(-c2cccc3ccccc23)o1)c1cc2ccccc2s1
[1]
  Potency: inactive
[2]
  Potency: inactive
[3]
  Potency: inactive
[4]
  Potency: 16.6 µM (active)
[5]
  Potency: inactive
[6]
  Potency: inactive
[9]
  Potency: inactive
[10]
  Potency: inactive
[11]
  Potency: inactive
[13]
  Potency: inactive
[14]
  Potency: inactive
[16]
  Potency: inactive

## CC[C@@]1(O)C[C@H](O[C@H]2C[C@H](N(C)C)[C@H](O[C@H]3C[C@H](O)[C@H](O[C@H]4CCC(=O)[C@H](C)O4)[C@H](C)O3)[C@H](C)O2)c2c(cc3c(c2O)C(=O)c2c(O)cccc2C3=O)[C@@H]1C(=O)OC
[1]
  Potency: 0.833 µM (active)
[2]
  Potency: 0.372 µM (active)
[3]
  Potency: inactive
[4]
  Potency: 0.148 µM (active)
[6]
  Potency: 0.743 µM (active)
[7]
  Potency: 0.296 µM (active)
[8]
  Potency: 0.296 µM (active)
[9]
  Potency: 0.264 µM (active)
[10]
  Potency: 1.66 µM (active)
[11]
  Potency: 0.187 µM (active)
[12]
  Potency: 1.05 µM (active)
[13]
  Potency: 0.418 µM (active)
[15]
  Potency: 2.09 µM (active)
[16]
  Potency: 0.372 µM (active)
[17]
  Potency: 0.0935 µM (active)

## CS(=O)(=O)N(Cc1ccco1)CC(O)Cn1c2ccccc2c2ccccc21 (stereo not given)
[1]
  Potency: inactive
[2]
  Potency: 6.62 µM (active)
[3]
  Potency: inactive
[4]
  Potency: 20.9 µM (active)
[5]
  Potency: inactive
[7]
  Potency: 20.9 µM (active)
[10]
  Potency: inactive
[13]
  Potency: 5.9 µM (active)
[14]
  Potency: inactive
[15]
  Potency: 16.6 µM (active)
[16]
  Potency: 13.2 µM (active)

## CCOC(=O)C1=C(N)Oc2ccc(Br)cc2C1C(C#N)C(=O)OCC (stereo not given)
[1]
  Potency: 16.6 µM (active)
[2]
  Potency: 20.9 µM (active)
[3]
  Potency: 18.7 µM (active)
[4]
  Potency: 18.7 µM (active)
[5]
  Potency: 18.7 µM (active)
[6]
  Potency: 14.8 µM (active)
[7]
  Potency: 20.9 µM (active)
[8]
  Potency: 18.7 µM (active)
[9]
  Potency: 20.9 µM (active)
[11]
  Potency: 16.6 µM (active)
[13]
  Potency: 26.4 µM (active)
[16]
  Potency: 7.43 µM (active)
[17]
  Potency: 9.35 µM (active)

## Clc1ccc(C(c2ccc(Cl)cc2)n2cc[n+](CC(OCc3ccc(Cl)cc3Cl)c3ccc(Cl)cc3Cl)c2)cc1 (stereo not given)
[1]
  Potency: 11.8 µM (active)
[2]
  Potency: 7.43 µM (active)
[3]
  Potency: 7.43 µM (active)
[4]
  Potency: 23.5 µM (active)
[5]
  Potency: 7.43 µM (active)
[20]
  Potency: 8.33 µM (active)
[6]
  Potency: 16.6 µM (active)
[7]
  Potency: 18.7 µM (active)
[8]
  Potency: 18.7 µM (active)
[9]
  Potency: 9.35 µM (active)
[10]
  Potency: 18.7 µM (active)
[11]
  Potency: 16.6 µM (active)
[18]
  Potency: 18.7 µM (active)
[12]
  Potency: 18.7 µM (active)
[13]
  Potency: 20.9 µM (active)
[14]
  Potency: 6.62 µM (active)
[15]
  Potency: 16.6 µM (active)
[17]
  Potency: 14.8 µM (active)

## Nc1nc(F)nc2c1ncn2[C@@H]1O[C@H](COP(=O)(O)O)[C@@H](O)[C@H]1O
[1]
  Potency: inactive
[2]
  Potency: 13.2 µM (active)
[3]
  Potency: inactive
[4]
  Potency: 16.6 µM (active)
[6]
  Potency: inactive
[18]
  Potency: 18.7 µM (active)
[16]
  Potency: 18.7 µM (active)
[17]
  Potency: 23.5 µM (active)

## CC(C)=CC[C@@H](O)C1=CC(=O)c2c(O)ccc(O)c2C1=O
[1]
  Potency: 7.43 µM (active)
[2]
  Potency: 5.26 µM (active)
[3]
  Potency: 20.9 µM (active)
[4]
  Potency: 0.935 µM (active)
[5]
  Potency: 18.7 µM (active)
[6]
  Potency: 0.418 µM (active)
[7]
  Potency: 1.05 µM (active)
[8]
  Potency: 0.418 µM (active)
[9]
  Potency: 0.264 µM (active)
[11]
  Potency: 0.662 µM (active)
[18]
  Potency: 0.264 µM (active)
[13]
  Potency: 1.05 µM (active)
[15]
  Potency: 1.05 µM (active)
[17]
  Potency: 0.469 µM (active)
